Screens: PubChem BioAssay, National Center for Advancing Translational Sciences (NCATS)
D3 antag = antagonists of human D3 dopamine receptor. P35462. actives 2.5% (n = 360,000). max response, negative = inhibition, %. AID 652054. D3R cells, DiscoveRx beta-arrestin luminescence, antagonist mode; stronger effect = lower value; in the data active = max response below about -50%; inconclusive = no clear call, values can overlap the other calls; note: % is set by controls: 0 for no effect and ±100 for the full control effect
Target sequence (P35462 whole entry, looked up): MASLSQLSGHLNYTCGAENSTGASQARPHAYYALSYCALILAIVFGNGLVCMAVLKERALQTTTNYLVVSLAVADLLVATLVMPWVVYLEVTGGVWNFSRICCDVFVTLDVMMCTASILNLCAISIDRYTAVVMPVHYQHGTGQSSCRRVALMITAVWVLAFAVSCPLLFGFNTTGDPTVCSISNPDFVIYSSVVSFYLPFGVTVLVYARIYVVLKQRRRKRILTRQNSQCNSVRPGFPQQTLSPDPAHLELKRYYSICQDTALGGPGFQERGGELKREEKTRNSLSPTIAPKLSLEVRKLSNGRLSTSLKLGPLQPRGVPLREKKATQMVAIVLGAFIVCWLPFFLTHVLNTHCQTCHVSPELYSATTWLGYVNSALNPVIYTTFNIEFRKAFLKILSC
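Cells expressing the human receptor were seeded at 1500 cells/well, incubated overnight at 37 degrees C in 5% CO2, then exposed to library compounds with dopamine controls for 90 minutes at 37 degrees C before luminescent detection.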
Giardia killer = kills Giardia lamblia. Giardia lamblia trophozoite viability. actives 0.15% (n = 340,000). AID 540267. activity change, % at 7.66 µM, hits read low; in the data active = activity change below about -80%; inconclusive = between about -30% and that limit;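 note: parasites exposed to compound for two days anaerobically before the ATP read; % is set by controls: 0 for no effect and ±100 for the full control effect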
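Compounds were tested on trophozoites seeded at 100 cells/well and held 48 hrs at 37 deg C anaerobically. An ATP-based luminescent kit measured the remaining live cells.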
B2AR arrestin = beta2AR (human) beta-arrestin recruitment activity | beta-arrestin recruitment to beta2AR, cell-based reporter | P07550 | Potency, µM (highest dose often 46.1 µM), inactives show at the top dose activation, hits mostly activators | actives 0.02% (n = 330,000) | AID 492947; active = well fitted activation curve with a large enough effect; inconclusive = small, poorly fitted or top-dose-only effect;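 note: potency is the fitted concentration of half-maximal effect; 0% = DMSO controls and full agonism = EC100 isoproterenol or metaproterenol; nearly all actives have a fitted effect of over 65% in size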
DRD3 agonist = activates the human D3 dopamine receptor | P35462 | D3R DiscoveRx beta-arrestin cells, luminescence, 90 min | max activation, % | actives 0.58% (n = 410,000); in the data active = max activation above about 30%; note: 0% is about no effect
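Agonist-mode cell screen: cells plated at 1500/well and incubated overnight at 37 °C, then exposed to library compounds for 90 min at 37 °C. Detection reagent was added for 30–60 min at room temperature, and luminescence was read.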
Numbers without * were called inactive; ? = inconclusive; · = no result given; ! = not confirmed by another sample; [ ] = dose if it differs, or a comment. The list is not random: actives were taken first. Their share in the collection is about 2.8%.

SMILES	D3 antag	Giardia killer	B2AR arrestin	DRD3 agonist
CCc1ccccc1NC(=O)COC(=O)c1cn(CC)c2nc(C)ccc2c1=O	·	·	·	-15
FC(F)(F)c1cnc(NNC(=S)Nc2ccccc2)c(Cl)c1	-92*	·	·	-17
Cc1cc(NC(=O)Cn2c(=O)oc3cc(S(=O)(=O)N4CCCC4)ccc32)ccc1Br	·	·	·	-1
CCOC(=O)C1=C(c2ccccc2)N=c2s/c(=C\c3ccc(O)cc3)c(=O)n2C1c1cccs1 (stereo not drawn)	-57*	2	-1%	-3
CCN(CCO)c1ccc(N=Nc2cc(C)[nH]n2)cc1	-52*	?	0%	-9
Cn1c(=N)n(CC(=O)c2ccc(Br)s2)c2ccccc21	?	-2	0%	8
COc1ccc([C@]23Cc4cc(OC)c(OC)cc4C(O2)c2c(cc(C)oc2=O)O3)cc1	·	·	-2%[9.22 µM]	·
Cc1ccc(S(=O)(=O)c2nc(S(=O)(=O)c3ccccc3)sc2N2CCN(CCO)CC2)cc1	-74*	-3	0%	-18
CCc1ccc(-c2nc3c(=O)n(C)c(=O)nc-3n(CC)n2)cc1	·	-91*	·	·
O=C(CCN1C(=O)C2C3C=CC(C3)C2C1=O)N1CCN(c2ccc(F)cc2)CC1 (stereo not drawn)	-10	5	0%	5
CCOC(=O)CCCCNCc1ccccc1	-70*	-12	0%	-17
S=c1[nH]cc(-c2ccccc2)n1-c1ccccc1	-7	5	0%	-2
COc1cc(NC(=O)C/C(C)=N/NC(=O)c2cccc(O)c2)c(OC)cc1Cl	-51*	-8	0%	-17
CC1CCN(c2ccc3c(c2)S(=O)(=O)c2cccc(C(=O)NCc4cccc(F)c4)c2C3=O)CC1	100	-17	-4%	106*
CCC1CCc2sc(C(=O)NCc3ccccn3)cc2C1 (stereo not drawn)	-8	-1	-1%	-1
S=C(Nc1ccccc1Cl)NC1CCN(Cc2ccccc2)CC1	-84*	-3	0%	-7
COc1ccccc1Cc1c(-c2ccco2)nc2ccc(C)cn12	-50*	·	·	-13
NC[C@H]1O[C@H](O[C@H]2[C@H](O)[C@@H](O[C@H]3O[C@H](CO)[C@@H](O)[C@H](N)[C@H]3O)[C@H](N)C[C@@H]2N)[C@H](O)[C@@H](O)[C@@H]1O	·	·	·	3
COC(=O)c1c(-c2ccc(SC)cc2)sc2ccccc12	42	1	-1%	56*
O=C(NC1CCN(Cc2ccc(F)cc2)CC1)c1ccccc1	-72*	1	-1%	-49
Fc1ccc(F)c(CN2CCN(c3ncccn3)CC2)c1	12	4	0%	31*
CCCCN(C)CCn1c(=S)[nH]c2ccc(N3CCOCC3)cc2c1=O	-66*	-11	0%	-3
O=C(Nc1ccc(F)cc1Cl)c1cnc(N2CCOCC2)c2ccccc12	·	·	·	6
CCCCN1CCCC1C(=O)Nc1c(C)cc(C)cc1C (stereo not drawn)	·	·	·	-13
Cc1ccc2c(c1)c1c(n2CC(O)CN2CCCCCC2)CCCC1 (stereo not drawn)	-68*	25	0%	-2
SMILES	D3 antag	Giardia killer	B2AR arrestin	DRD3 agonist
CCOC(=O)c1c(C)[nH]sc1=S	?	-14	0%	-4
O=C1CCCC(O)=C1C(C#Cc1ccccc1)C1=C(O)CCCC1=O	-61*	-22	0%	-5
CC(C)(C)C(=O)OCOC(=O)[C@@H]1N2C(=O)[C@@H](N=CN3CCCCCC3)[C@H]2SC1(C)C	0	1	0%	32*!
CCNC(=S)N1CCN(c2nc(-c3ccc(F)cc3)cs2)CC1	-2	-24	-1%	3
COc1cccc(C(c2nnnn2C(C)(C)C)N2CCN(C3CCCCC3)CC2)c1OC (stereo not drawn)	11	-15	0%	-5
c1ccc(Cc2nnc(N3CCCCC3)c3ccccc23)cc1	2	4	-2%	-3
COc1ccc(-c2cc(C(F)(F)F)nc(S(=O)(=O)CCCC(=O)Nc3cccc(O)c3)n2)cc1OC	-53*	-5	0%	-22
CCOC(=O)c1cc2cc(OC)ccc2n1C1CCN(CCc2ccccc2)CC1	-109*	·	·	-8
CCn1c(=O)c2sccc2n2c(CCCC(=O)N3CCN(c4ccc(OC)cc4)CC3)nnc12	·	·	·	9
Cn1nnnc1NCc1cccc(Cl)c1	-3	-17	0%	7
COc1ccc(OCC(=O)NCC(c2ccc(OC)cc2)N2CCCCC2)cc1 (stereo not drawn)	-62*	3	0%	-17
CCN(CC)C(=O)c1oc2ccc(S(=O)(=O)N3CC(C)CC(C)C3)cc2c1C (stereo not drawn)	4	11	1%	7
CC(Cl)OC(=O)Nc1cccc2cccnc12 (stereo not drawn)	·	-8	·	·
COc1ccc(NCc2cc3cc4c(cc3n(CC(=O)Nc3ccc(C)cc3)c2=O)OCO4)cc1	·	·	·	-8
COc1cccc(-c2nc(N3CCCCC3)c3ccccc3n2)c1O	40	10	·	11
CCN(CC)CCCNC(=O)c1c(C)oc2ncnc(N3CCOCC3)c12	·	·	·	-18
